# Assay results as given in the supplement of paper PMC8728848.
# The full list was thinned out, with the strongest signals kept by preference.
# B1: RbmA (Vibrio cholerae), A0A2H4NFB8 (protein)
# chain: MSNFKGSIMNKRHYYLASCLALLFSTASYAEVDCELQPVIEANLSLNQNQLASNGGYISSQLGIRNESCETVKFKYWLSIKGPEGIYFPAKAVVGVDTAQQESDALTDGRMLNVTRGFWVPEYMADGKYTVSLQVVAENGEVFKANQEFVKGGDLNSLPELNGLTIDIKNQFGINSVESTGGFVPFTIDLNNGREGEAKVEFWMTAVGPDGLIIPVHSREKWMIIAGNTFSKVRGINFDKSYPAGEYTINAQVVDIVSGERVEQLMTVVKK
# Columns and labels:
# Experiment in all cases: glycan array binding signal (z-score within array); higher = stronger binding
# Details in all cases: glycan notation: IUPAC condensed, linker removed
# [1] = target: Fuc(a1-2)Gal
# Method in brief: (§1)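 The Consortium for Functional Glycomics database supplied 3228 glycan arrays, of which those lacking an available protein sequence were dropped. The binding signal, a within-array Z-score, was averaged across arrays of the same protein sequence and across linkers. Negative scores can be read as non-binding.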
# [2] = target: Fuc(a1-2)Gal(b1-4)GlcNAc(b1-2)Man(a1-3)[Fuc(a1-2)Gal(b1-4)GlcNAc(b1-2)Man(a1-6)]Man(b1-4)GlcNAc(b1-4)GlcNAc
# Method in brief: as §1
# [3] = target: Fuc(a1-2)[Gal(a1-3)]Gal(b1-3)GlcNAc
# Method in brief: as §1
# [4] = target: Fuc(a1-2)[Gal(a1-3)]Gal(b1-4)GlcNAc
# Method in brief: as §1
# [5] = target: Fuc(a1-2)[GalNAc(a1-3)]Gal
# Method in brief: as §1
# [6] = target: Fuc(a1-2)[GalNAc(a1-3)]Gal(b1-4)GlcNAc(b1-2)Man
# Method in brief: as §1
# [7] = target: Fuc(a1-2)[GalNAc(a1-3)]Gal(b1-4)GlcNAc(b1-2)Man(a1-3)[Fuc(a1-2)[GalNAc(a1-3)]Gal(b1-4)GlcNAc(b1-2)Man(a1-6)]Man(b1-4)GlcNAc(b1-4)GlcNAc
# Method in brief: as §1
# [8] = target: Fuc(a1-2)[GalNAc(a1-3)]Gal(b1-4)GlcNAc(b1-3)GalNAc
# Method in brief: as §1
# [9] = target: Fuc(a1-3)GlcNAc
# Method in brief: as §1
# [10] = target: Fuc(a1-3)[Gal(b1-4)]GlcNAc(b1-2)Man
# Method in brief: as §1
# [11] = target: Fuc(a1-3)[GalNAc(b1-4)]GlcNAc
# Method in brief: as §1
# [12] = target: Gal(a1-3)Gal(b1-3)[Fuc(a1-4)]GlcNAc(b1-2)Man(a1-3)[Gal(a1-3)Gal(b1-3)[Fuc(a1-4)]GlcNAc(b1-2)Man(a1-6)]Man(b1-4)GlcNAc(b1-4)GlcNAc
# Method in brief: as §1
# [13] = target: Gal(a1-3)Gal(b1-4)[Fuc(a1-3)]GlcNAc(b1-2)Man(a1-3)[Gal(a1-3)Gal(b1-4)[Fuc(a1-3)]GlcNAc(b1-2)Man(a1-6)]Man(b1-4)GlcNAc(b1-4)GlcNAc
# Method in brief: as §1
# [14] = target: Gal(a1-4)Gal(b1-3)GlcNAc(b1-2)Man(a1-3)[Gal(a1-4)Gal(b1-3)GlcNAc(b1-2)Man(a1-6)]Man(b1-4)GlcNAc(b1-4)GlcNAc
# Method in brief: as §1
# [15] = target: Gal(a1-4)Gal(b1-4)GlcNAc(b1-3)Gal(b1-4)Glc
# Method in brief: as §1
# [16] = target: Gal(b1-2)Gal
# Method in brief: as §1
# [17] = target: Gal(b1-3)GalNAc(b1-4)Gal(b1-4)Glc
# Method in brief: as §1
# [18] = target: Gal(b1-3)GlcNAc(b1-2)[Gal(b1-3)GlcNAc(b1-6)]Man(a1-6)[Gal(b1-3)GlcNAc(b1-2)Man(a1-3)]Man(b1-4)GlcNAc(b1-4)GlcNAc
# Method in brief: as §1
# [19] = target: Gal(b1-3)GlcNAc6S
# Method in brief: as §1
# [20] = target: Gal(b1-4)GlcNAc(b1-2)Man(a1-3)[GlcNAc(b1-2)Man(a1-6)]Man(b1-4)GlcNAc(b1-4)GlcNAc
# Method in brief: as §1
# [21] = target: Gal(b1-4)GlcNAc(b1-3)Gal(b1-4)GlcNAc(b1-3)Gal(b1-4)GlcNAc(b1-3)Gal(b1-4)GlcNAc(b1-2)[Gal(b1-4)GlcNAc(b1-3)Gal(b1-4)GlcNAc(b1-3)Gal(b1-4)GlcNAc(b1-3)Gal(b1-4)GlcNAc(b1-6)]Man(a1-6)[Gal(b1-4)GlcNAc(b1-3)Gal(b1-4)GlcNAc(b1-3)Gal(b1-4)GlcNAc(b1-3)Gal(b1-4)GlcNAc(b1-2)Man(a1-3)]Man(b1-4)GlcNAc(b1-4)[Fuc(a1-6)]GlcNAc
# Method in brief: as §1
# [22] = target: Gal(b1-4)GlcNAc(b1-3)Gal(b1-4)GlcNAc(b1-3)Gal(b1-4)GlcNAc(b1-3)Gal(b1-4)GlcNAc(b1-3)Gal(b1-4)GlcNAc(b1-2)Man(a1-3)[Gal(b1-4)GlcNAc(b1-3)Gal(b1-4)GlcNAc(b1-3)Gal(b1-4)GlcNAc(b1-3)Gal(b1-4)GlcNAc(b1-3)Gal(b1-4)GlcNAc(b1-2)Man(a1-6)]Man(b1-4)GlcNAc(b1-4)GlcNAc
# Method in brief: as §1
# [23] = target: Gal(b1-4)GlcNAc(b1-3)Gal(b1-4)GlcNAc(b1-3)Gal(b1-4)GlcNAc(b1-3)Gal(b1-4)GlcNAc(b1-3)Gal(b1-4)GlcNAc(b1-2)[Gal(b1-4)GlcNAc(b1-3)Gal(b1-4)GlcNAc(b1-3)Gal(b1-4)GlcNAc(b1-3)Gal(b1-4)GlcNAc(b1-3)Gal(b1-4)GlcNAc(b1-6)]Man(a1-6)[Gal(b1-4)GlcNAc(b1-3)Gal(b1-4)GlcNAc(b1-3)Gal(b1-4)GlcNAc(b1-3)Gal(b1-4)GlcNAc(b1-3)Gal(b1-4)GlcNAc(b1-2)Man(a1-3)]Man(b1-4)GlcNAc(b1-4)[Fuc(a1-6)]GlcNAc
# Method in brief: as §1
# [24] = target: Gal4S(b1-4)GlcNAc
# Method in brief: as §1
# [25] = target: Gal6S(b1-3)GlcNAc6S
# Method in brief: as §1
# [26] = target: GalNAc(b1-4)GlcNAc(b1-3)GalNAc(b1-4)GlcNAc
# Method in brief: as §1
# [27] = target: GlcA(b1-6)Gal
# Method in brief: as §1
# [28] = target: GlcNAc(a1-4)Gal(b1-4)GlcNAc(b1-3)Gal(b1-4)GlcNAc(b1-3)Gal(b1-4)GlcNAc
# Method in brief: as §1
# [29] = target: GlcNAc(a1-4)Gal(b1-4)GlcNAc(b1-3)Gal(b1-4)[Fuc(a1-3)]GlcNAc(b1-3)Gal(b1-4)[Fuc(a1-3)]GlcNAc
# Method in brief: as §1
# [30] = target: GlcNAc(b1-3)Gal(b1-4)GlcNAc(b1-2)Man(a1-3)[GlcNAc(b1-3)Gal(b1-4)GlcNAc(b1-2)Man(a1-6)]Man(b1-4)GlcNAc(b1-4)GlcNAc
# Method in brief: as §1
# [31] = target: GlcNAc(b1-3)Gal(b1-4)GlcNAc(b1-3)Gal(b1-4)GlcNAc(b1-3)Gal(b1-4)GlcNAc(b1-2)Man(a1-3)[GlcNAc(b1-3)Gal(b1-4)GlcNAc(b1-3)Gal(b1-4)GlcNAc(b1-3)Gal(b1-4)GlcNAc(b1-2)Man(a1-6)]Man(b1-4)GlcNAc(b1-4)[Fuc(a1-6)]GlcNAc
# Method in brief: as §1
# [32] = target: GlcNAc(b1-3)Gal(b1-4)GlcNAc(b1-3)Gal(b1-4)GlcNAc(b1-3)Gal(b1-4)GlcNAc(b1-2)[GlcNAc(b1-3)Gal(b1-4)GlcNAc(b1-3)Gal(b1-4)GlcNAc(b1-3)Gal(b1-4)GlcNAc(b1-6)]Man(a1-6)[GlcNAc(b1-3)Gal(b1-4)GlcNAc(b1-3)Gal(b1-4)GlcNAc(b1-3)Gal(b1-4)GlcNAc(b1-2)Man(a1-3)]Man(b1-4)GlcNAc(b1-4)[Fuc(a1-6)]GlcNAc
# Method in brief: as §1
# [33] = target: GlcNAc(b1-3)[GlcNAc(b1-4)][GlcNAc(b1-6)]GlcNAc
# Method in brief: as §1
# [34] = target: Man(a1-3)[Man(a1-6)]Man
# Method in brief: as §1
# [35] = target: Neu5Ac(a2-3)Gal(b1-3)GlcNAc(b1-3)Gal(b1-3)GlcNAc
# Method in brief: as §1
# [36] = target: Neu5Ac(a2-3)Gal(b1-3)[Fuc(a1-4)]GlcNAc
# Method in brief: as §1
# [37] = target: Neu5Ac(a2-3)Gal(b1-3)[Neu5Ac(a2-6)]GalNAc
# Method in brief: as §1
# [38] = target: Neu5Ac(a2-3)Gal(b1-4)GlcNAc
# Method in brief: as §1
# [39] = target: Neu5Ac(a2-3)Gal(b1-4)GlcNAc(b1-2)Man
# Method in brief: as §1
# [40] = target: Neu5Ac(a2-3)Gal(b1-4)GlcNAc(b1-3)Gal(b1-3)GlcNAc
# Method in brief: as §1
# [41] = target: Neu5Ac(a2-3)Gal(b1-4)GlcNAc6S
# Method in brief: as §1
# [42] = target: Neu5Ac(a2-3)Gal(b1-4)[Fuc(a1-3)]GlcNAc(b1-3)GalNAc
# Method in brief: as §1
# [43] = target: Neu5Ac(a2-3)Gal(b1-4)[Fuc(a1-3)]GlcNAc6S
# Method in brief: as §1
# [44] = target: Neu5Ac(a2-6)Gal(b1-4)GlcNAc(b1-2)Man(a1-6)[Gal(b1-4)GlcNAc(b1-2)Man(a1-3)]Man(b1-4)GlcNAc(b1-4)GlcNAc
# Method in brief: as §1
# [45] = target: Neu5Ac(a2-6)Gal(b1-4)GlcNAc(b1-2)Man(a1-6)[GlcNAc(b1-2)Man(a1-3)]Man(b1-4)GlcNAc(b1-4)GlcNAc
# Method in brief: as §1
# [46] = target: Neu5Ac(a2-6)Gal(b1-4)GlcNAc(b1-3)Gal(b1-4)GlcNAc(b1-3)Gal(b1-4)GlcNAc(b1-2)Man(a1-3)[Neu5Ac(a2-6)Gal(b1-4)GlcNAc(b1-3)Gal(b1-4)GlcNAc(b1-3)Gal(b1-4)GlcNAc(b1-2)Man(a1-6)]GalNAc
# Method in brief: as §1
# [47] = target: Neu5Ac(a2-6)GlcNAc(b1-4)GlcNAc
# Method in brief: as §1
# [48] = target: Neu5Ac(a2-8)Neu5Ac(a2-8)Neu5Ac(a2-3)[Gal(b1-3)GalNAc(b1-4)]Gal(b1-4)Glc
# Method in brief: as §1
# [49] = target: Neu5Gc(a2-3)Gal(b1-4)Glc
# Method in brief: as §1
binder,measurement,setting,value
B1,glycan array binding signal (z-score),[1],0.097
same,glycan array binding signal (z-score),[2],3.71
same,glycan array binding signal (z-score),[3],1.13
same,glycan array binding signal (z-score),[4],-0.42
same,glycan array binding signal (z-score),[5],0.428
same,glycan array binding signal (z-score),[6],-0.393
same,glycan array binding signal (z-score),[7],-0.735
same,glycan array binding signal (z-score),[8],2.25
same,glycan array binding signal (z-score),[9],-0.597
same,glycan array binding signal (z-score),[10],-0.564
same,glycan array binding signal (z-score),[11],-0.002
same,glycan array binding signal (z-score),[12],-0.276
same,glycan array binding signal (z-score),[13],0.837
same,glycan array binding signal (z-score),[14],0.508
same,glycan array binding signal (z-score),[15],0.028
same,glycan array binding signal (z-score),[16],-0.082
same,glycan array binding signal (z-score),[17],0.503
same,glycan array binding signal (z-score),[18],-0.69
same,glycan array binding signal (z-score),[19],-0.734
same,glycan array binding signal (z-score),[20],-0.515
same,glycan array binding signal (z-score),[21],4.03
same,glycan array binding signal (z-score),[22],5.93
same,glycan array binding signal (z-score),[23],7.99
same,glycan array binding signal (z-score),[24],3.32
same,glycan array binding signal (z-score),[25],-0.99
same,glycan array binding signal (z-score),[26],2.09
same,glycan array binding signal (z-score),[27],-0.721
same,glycan array binding signal (z-score),[28],3.48
same,glycan array binding signal (z-score),[29],4.35
same,glycan array binding signal (z-score),[30],-0.474
same,glycan array binding signal (z-score),[31],3.92
same,glycan array binding signal (z-score),[32],0.187
same,glycan array binding signal (z-score),[33],0.095
same,glycan array binding signal (z-score),[34],0.76
same,glycan array binding signal (z-score),[35],-0.516
same,glycan array binding signal (z-score),[36],-1.17
same,glycan array binding signal (z-score),[37],0.382
same,glycan array binding signal (z-score),[38],-0.847
same,glycan array binding signal (z-score),[39],3.52
same,glycan array binding signal (z-score),[40],-0.862
same,glycan array binding signal (z-score),[41],3
same,glycan array binding signal (z-score),[42],3.93
same,glycan array binding signal (z-score),[43],-0.009
same,glycan array binding signal (z-score),[44],-0.289
same,glycan array binding signal (z-score),[45],-0.799
same,glycan array binding signal (z-score),[46],1.63
same,glycan array binding signal (z-score),[47],-0.396
same,glycan array binding signal (z-score),[48],-0.211
same,glycan array binding signal (z-score),[49],0.337
